About 83,000 compounds went through this panel and 20% of them were active in at least one assay; those are over-represented in the sample as a whole.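 Cells were grown in 96-well plates and exposed to the test compound at a single concentration for 48 hours; results are reported as percent growth, with values below 10 considered active.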 Values without a mark were called inactive. Activity calls are given as the source filed them.

Some test systems named below: NCI-H23 lung; NCI-H226 lung; NCI-H322M lung; HOP-62 NSCLC; NCI-H460 lung; HOP-92 NSCLC; NCI-H522 lung; A549/ATCC NSCLC; 786-0 renal; COLO 205 colon; DU-145 prostate; K-562 leukemia; MALME-3M melanoma; MDA-MB-231 breast; SF-268 CNS; SF-295 CNS; SF-539 CNS; UACC-257 melanoma; M14 melanoma.
What all share (test): NCI-60 one-dose screen, 48 h (100 = growth as untreated, 0 = no growth, -100 = all killed)
Settings in all cases: 10 µM unless noted

Take `COc1cccc(CCC(=O)c2cc3c(N)c(C(=O)Nc4ccccc4)sc3nc2C)c1`: the growth in the assay on NCI-H23 lung was 67.9%; with NCI-H226 lung it was 71.5%; in the assay with NCI-H322M lung it was 52.7%; with HOP-62 NSCLC it was 45.1%; in the assay on NCI-H460 lung, 11.7%; in the assay on HOP-92 NSCLC, 74.2%. For the same compound, the growth is 37.5% in the assay on NCI-H522 lung; 39.6% with A549/ATCC NSCLC; 50.2% in the assay on 786-0 renal; 37.1% in the assay on COLO 205 colon; 65.8% with DU-145 prostate; 12.2% with K-562 leukemia. The growth is 27% with MALME-3M melanoma; 44.9% with MDA-MB-231 breast; 53.4% in the assay with SF-268 CNS; 24.9% with SF-295 CNS; 23.9% in the assay with SF-539 CNS; 63.3% in the assay on UACC-257 melanoma. Besides, the growth in the assay on M14 melanoma is 23.3%.

With `CC(C)(C)OC(=O)N1C/C(=C\c2ccoc2)C(=O)/C(=C/c2ccoc2)C1`, the growth with NCI-H23 lung was 99.1%; in the assay on NCI-H226 lung it was 98.3%; in the assay on NCI-H322M lung it was 87.7%; in the assay on HOP-62 NSCLC, 93.9%; in the assay on NCI-H460 lung, 107%; in the assay on HOP-92 NSCLC it was 100%. The growth was 78.8% in the assay on NCI-H522 lung; 102% with A549/ATCC NSCLC; 93.8% with 786-0 renal; 109% in the assay on COLO 205 colon; 109% with DU-145 prostate; 29.3% in the assay on K-562 leukemia. Further, the growth in the assay with MALME-3M melanoma was 92.6%; in the assay with MDA-MB-231 breast, 109%; with SF-268 CNS it was 89.5%; with SF-295 CNS, 103%; in the assay with SF-539 CNS, 106%; in the assay on UACC-257 melanoma, 95.9%. Further, the growth in the assay with M14 melanoma is 94.2%.

In the case of `NC(=O)C1(N2CCCCC2)CCN(CCCC(=O)c2ccc(F)cc2)CC1`, the growth in the assay with NCI-H23 lung is 31.6%; with NCI-H226 lung, 43.7%; in the assay with NCI-H322M lung it was 52.5%; in the assay with HOP-62 NSCLC it was 38.3%; in the assay with NCI-H460 lung, 11.9%; with HOP-92 NSCLC it was 92.5%. Besides, the growth was -30.2% (active) with NCI-H522 lung; 79.3% in the assay on A549/ATCC NSCLC; 49.8% in the assay with 786-0 renal; 13.9% with COLO 205 colon; 5.34% (active) in the assay with DU-145 prostate; 10.8% in the assay with K-562 leukemia. For the same compound, the growth was 57.1% in the assay with MALME-3M melanoma; 29.7% with MDA-MB-231 breast; 38.4% with SF-268 CNS; 4.82% (active) in the assay with SF-295 CNS; -3.17% (active) in the assay on SF-539 CNS; 47.1% with UACC-257 melanoma. The growth in the assay with M14 melanoma is 44.8%.

For `CC[C@@]12C=CCN3CC[C@]4(c5cc(NC(=O)COc6cc(OCC(=O)Nc7cc8c(cc7OC)N(C)[C@H]7[C@@](O)(C(=O)OC)[C@H](OC(C)=O)[C@]9(CC)C=CCN%10CC[C@]87[C@@H]%109)cc7oc(-c8ccccc8)cc(=O)c67)c(OC)cc5N(C)[C@@H]4[C@](O)(C(=O)OC)[C@H]1OC(C)=O)[C@H]32`, the growth in the assay with NCI-H23 lung is 0.327% (active); in the assay with NCI-H226 lung, 23.7%; with NCI-H322M lung, 45.9%; in the assay with HOP-62 NSCLC, 17.3%; in the assay on NCI-H460 lung, 0.985% (active); in the assay with HOP-92 NSCLC, 33.9%. Further, the growth with NCI-H522 lung was -27.7% (active); in the assay with A549/ATCC NSCLC, 51.7%; in the assay with 786-0 renal it was 41.4%; with COLO 205 colon it was 40.2%; in the assay on DU-145 prostate, 30.3%; with K-562 leukemia it was 45.6%. Besides, the growth in the assay on MALME-3M melanoma was 111%; with MDA-MB-231 breast, 4.69% (active); with SF-268 CNS it was -1.19% (active); with SF-295 CNS, 71.3%; in the assay with SF-539 CNS, 89.3%; with UACC-257 melanoma, 103%. For the same compound, in the assay with M14 melanoma, the growth is 50.4%.

On to `COc1cccc(/C=C2\COc3ccc(-c4ccccc4)cc3C2=O)c1`, for which the growth was 44.9% with NCI-H23 lung; 65.7% in the assay with NCI-H226 lung; 45.4% in the assay on NCI-H322M lung; -32.3% (active) with HOP-62 NSCLC; -22.3% (active) in the assay on NCI-H460 lung; -3.57% (active) with HOP-92 NSCLC. In addition, the growth is 25.2% in the assay with NCI-H522 lung; 37% in the assay with A549/ATCC NSCLC; -45.4% (active) with 786-0 renal; -23.4% (active) in the assay with COLO 205 colon; -40.2% (active) in the assay with DU-145 prostate; -2.92% (active) with K-562 leukemia. Moreover, the growth was 101% in the assay on MALME-3M melanoma; 32.3% with MDA-MB-231 breast; 4.23% (active) in the assay with SF-268 CNS; -44.8% (active) with SF-295 CNS; -29.8% (active) in the assay on SF-539 CNS; 49.2% in the assay on UACC-257 melanoma. For the same compound, in the assay with M14 melanoma, the growth was 23.6%.

As to `COc1ccc(Cn2nc(-c3cc(OC)c(OC)c(OC)c3)c3c2CCc2cnoc2-3)cc1OC`, the growth with NCI-H23 lung was 62.4%; in the assay with NCI-H226 lung, 84.5%; in the assay on NCI-H322M lung, 75.9%; with HOP-62 NSCLC, 57.2%; in the assay with NCI-H460 lung, 55.1%; in the assay with HOP-92 NSCLC, 33.3%. Further, the growth is 15.2% in the assay with NCI-H522 lung; 52.2% in the assay with A549/ATCC NSCLC; 66.5% with 786-0 renal; 74.4% with COLO 205 colon; 76.1% in the assay with DU-145 prostate; 18.9% in the assay with K-562 leukemia. Besides, the growth with MALME-3M melanoma is 78%; in the assay with MDA-MB-231 breast it was 52.7%; in the assay with SF-268 CNS, 68%; in the assay with SF-295 CNS it was 47.6%; in the assay on SF-539 CNS it was 37.7%; in the assay with UACC-257 melanoma it was 75.8%. Besides, the growth in the assay on M14 melanoma is 61.7%.

`O=C(O)CNC(=O)CN1C(=O)c2ccccc2C1=O`: the growth was 102% with NCI-H23 lung; 89.1% in the assay with NCI-H226 lung; 104% in the assay on NCI-H322M lung; 88.3% in the assay with HOP-62 NSCLC; 103% in the assay with NCI-H460 lung; 97.4% in the assay on HOP-92 NSCLC. In addition, the growth in the assay on NCI-H522 lung is 100%; in the assay with A549/ATCC NSCLC, 81.6%; in the assay with 786-0 renal, 98.4%; with COLO 205 colon, 104%; with DU-145 prostate, 120%; in the assay with K-562 leukemia, 85.8%. For the same compound, the growth in the assay with MALME-3M melanoma is 98.6%; in the assay on MDA-MB-231 breast, 114%; with SF-268 CNS it was 106%; with SF-295 CNS, 103%; in the assay with SF-539 CNS, 107%; with UACC-257 melanoma, 76.6%. For the same compound, the growth in the assay on M14 melanoma was 92.7%.

As for `COc1ccc(C(O)c2cc3c(N)c(C(=O)Nc4cccc(OC)c4)sc3nc2C)cc1` (configuration not stated), the growth with NCI-H23 lung is 30%; with NCI-H226 lung, 45.9%; in the assay on NCI-H322M lung it was 38.8%; with HOP-62 NSCLC, 26.5%; in the assay on NCI-H460 lung, 1.65% (active); in the assay with HOP-92 NSCLC, 37%. Also, the growth in the assay on NCI-H522 lung is -27.4% (active); with A549/ATCC NSCLC, 9.44% (active); in the assay on 786-0 renal, 33.9%; in the assay with COLO 205 colon it was -42.8% (active); in the assay with DU-145 prostate, 6.75% (active); in the assay with K-562 leukemia, 7.83% (active). The growth in the assay with MALME-3M melanoma was 52.3%; in the assay with MDA-MB-231 breast it was 12.1%; in the assay with SF-268 CNS, 27%; in the assay with SF-295 CNS it was 3.76% (active); with SF-539 CNS it was -12% (active); with UACC-257 melanoma, 49.7%. The growth with M14 melanoma is 11.8%.

The record behind these values is PubChem BioAssay (NCI).
